Experimental data: PubChem BioAssay (EPA / NIEHS)
Activity calls are given as the source filed them. How the source made its calls: active means hit-call score of the fitted dose curve at least 0.9, where 1 is the maximum; inactive means score below 0.9.

What was measured:
Conditions in all cases: mRNA level, 48 h; actives raise or lower the signal
[1] = read-out: 3-Hydroxy-3-Methylglutaryl-CoA Synthase 2 (HMGCS2), HMGCS2 (gene 3158); assay: LTEA_HepaRG_HMGCS2: Life Technologies and Expression Analysis (LTEA) Assay for 3-Hydroxy-3-Methylglutaryl-CoA Synthase 2 (HMGCS2) using HepaRG (AID 2283504)
How it was run: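 Human HepaRG cells in serum-free induction medium were exposed in duplicate for 48 h to 8-point half-log series from 100 uM top in 0.5% DMSO. HMGCS2 mRNA measured by TaqMan qRT-PCR, normalised to ACTB, GAPDH, POLR2A; bidirectional fit versus DMSO.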

HGF (gene 3082) = assay: LTEA_HepaRG_HGF: Life Technologies and Expression Analysis (LTEA) Assay for Hepatocyte Growth Facto (HGF) using HepaRG (AID 2283505)
How it was run: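 Differentiated HepaRG cells in serum-free induction medium exposed 48 h in duplicate, 8 half-log concentrations from 100 uM in 0.5% DMSO. HGF mRNA by qRT-PCR, normalised to ACTB, GAPDH, POLR2A; bidirectional fitting.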

[2] = read-out: Insulin Like Growth Factor 1 (IGF1), IGF1 (gene 3479); assay: LTEA_HepaRG_IGF1: Life Technologies and Expression Analysis (LTEA) Assay for Insulin Like Growth Factor 1 (IGF1) using HepaRG (AID 2283506)
How it was run: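 Using human HepaRG liver cells, IGF1 transcript induction or suppression is measured 48 h after dosing across eight concentrations capped at 100 uM. Values derive from bidirectional concentration-response fitting with DMSO as baseline.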

[3] = read-out: Intercellular Adhesion Molecule 1 (ICAM1), ICAM1 (gene 3383); assay: LTEA_HepaRG_ICAM1: Life Technologies and Expression Analysis (LTEA) Assay for Intercellular Adhesion Molecule 1 (ICAM1) using HepaRG (AID 2283507)
How it was run: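 Differentiated human HepaRG cells in serum-free induction medium exposed 48 h in duplicate to 8 half-log concentrations (top 100 uM, 0.5% DMSO). ICAM1 mRNA quantified by TaqMan qRT-PCR, normalized to ACTB, GAPDH and POLR2A; bidirectional fitting versus DMSO.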

[4] = read-out: Insulin-like growth factor-binding protein 1 (IGFBP1), IGFBP1 (gene 3484); assay: LTEA_HepaRG_IGFBP1: Life Technologies and Expression Analysis (LTEA) Assay for Insulin-like growth factor-binding protein 1 (IGFBP1) using HepaRG (AID 2283508)
How it was run: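 HepaRG cells, plated 48 h then switched to serum-free induction medium, exposed in duplicate for 48 h to 8-point half-log series from 100 uM in 0.5% DMSO. mRNA measured by qRT-PCR, normalized to ACTB/GAPDH/POLR2A; bidirectional fit versus DMSO.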

[5] = read-out: Interleukin 6 (IL6), IL6 (gene 3569); assay: LTEA_HepaRG_IL6: Life Technologies and Expression Analysis (LTEA) Assay for Interleukin 6 (IL6) using HepaRG (AID 2283509)
How it was run: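 HepaRG, ~100,000 cells/well, 48 h pre-culture; serum-free induction medium; cmpd 8-pt half-log from 100 uM, 0.5% DMSO, duplicate, 48 h. Lysis in RLT, TaqMan qRT-PCR; gain or loss vs DMSO.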

[6] = read-out: Interleukin 6 Receptor (IL6R), IL6R (gene 3570); assay: LTEA_HepaRG_IL6R: Life Technologies and Expression Analysis (LTEA) Assay for Interleukin 6 Receptor (IL6R) using HepaRG (AID 2283510);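 on AC50: TaqMan qRT-PCR signal normalized to ACTB GAPDH and POLR2A housekeeping genes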
How it was run: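 Concentration-response in human liver HepaRG cells: eight concentrations from 100 uM downward by half-logs, 48 h exposure, 0.5% DMSO vehicle. IL6R mRNA change measured by qRT-PCR and fitted in both directions relative to vehicle.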

[7] = read-out: Potassium channel subfamily K member 1 (KCNK1), KCNK1 (gene 3775); assay: LTEA_HepaRG_KCNK1: Life Technologies and Expression Analysis (LTEA) Assay for Potassium channel subfamily K member 1 (KCNK1) using HepaRG (AID 2283511)
How it was run: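 Gain or loss of KCNK1 mRNA is the read-out, quantified by qRT-PCR against three housekeeping genes after 48 h chemical treatment of human HepaRG liver cells. Concentrations ran from 100 uM downward in half-log steps, vehicle 0.5% DMSO.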

[8] = read-out: Keratin 19 (KRT19), KRT19 (gene 3880); assay: LTEA_HepaRG_KRT19: Life Technologies and Expression Analysis (LTEA) Assay for Keratin 19 (KRT19) using HepaRG (AID 2283512)
How it was run: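 Differentiated HepaRG cells in serum-free induction medium, exposed 48 h in duplicate to 8 half-log concentrations up to 100 uM in 0.5% DMSO. KRT19 mRNA by qRT-PCR, normalized to ACTB, GAPDH, POLR2A; bidirectional fit vs DMSO.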

[9] = read-out: JUN Transcription Factor, JUN (gene 3725); assay: LTEA_HepaRG_JUN: Life Technologies and Expression Analysis (LTEA) Assay for JUN Transcription Factor using HepaRG (AID 2283513)
How it was run: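 Human HepaRG liver cells receive test chemicals in 0.5% DMSO for 48 h across an eight-point range topping at 100 uM. Expression changes in JUN are scored in both directions against the DMSO vehicle.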

[10] = read-out: Lipase C (LIPC), LIPC (gene 3990); assay: LTEA_HepaRG_LIPC: Life Technologies and Expression Analysis (LTEA) Assay for Lipase C (LIPC) using HepaRG (AID 2283514)
How it was run: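 Read-out is LIPC transcript level by TaqMan qRT-PCR, normalized to three housekeeping genes, after 48 h chemical treatment of human HepaRG liver cells. Curves span eight concentrations topping at 100 uM; activity in either direction scored relative to 0.5% DMSO.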

[11] = read-out: Lipoprotein lipase (LPL), LPL (gene 4023); assay: LTEA_HepaRG_LPL: Life Technologies and Expression Analysis (LTEA) Assay for Lipoprotein lipase (LPL) using HepaRG (AID 2283515)
How it was run: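 Read-out is LPL transcript level by qRT-PCR, normalized to three housekeeping genes and fitted bidirectionally against the DMSO control. Human HepaRG cells received chemicals for 48 h at up to 100 uM.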

[12] = read-out: MicroRNA 122 (MIR122), gene 406906; assay: LTEA_HepaRG_MIR122: Life Technologies and Expression Analysis (LTEA) Assay for MicroRNA 122 (MIR122) using HepaRG (AID 2283516); further: the transcript read is the microRNA miR-122
How it was run: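 HepaRG, 48 h exposure, 8-pt half-log from 100 uM, 0.5% DMSO; TaqMan qRT-PCR; bidirectional fit vs DMSO.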

[13] = read-out: matrix metalloproteinase-10 (MMP10), MMP10 (gene 4319); assay: LTEA_HepaRG_MMP10: Life Technologies and Expression Analysis (LTEA) Assay for matrix metalloproteinase-10 (MMP10) using HepaRG (AID 2283517)
How it was run: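 Gain or loss of MMP10 mRNA is fitted relative to the 0.5% DMSO vehicle. The human hepatic line HepaRG receives a 48-hour serum-free exposure, in duplicate, with a maximum concentration of 100 uM.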

MYC, MYC (gene 4609) = assay: LTEA_HepaRG_MYC: Life Technologies and Expression Analysis (LTEA) Assay for MYC using HepaRG (AID 2283518)
How it was run: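 Differentiated HepaRG cells exposed 48 h in serum-free induction medium to 8 concentrations (top 100 uM, half-log steps; 0.5% DMSO), duplicate. MYC mRNA measured by Fluidigm qRT-PCR, normalized to ACTB, GAPDH, POLR2A; bidirectional fit versus DMSO.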

[14] = read-out: matrix metalloproteinase-3 (MMP3), MMP3 (gene 4314); assay: LTEA_HepaRG_MMP3: Life Technologies and Expression Analysis (LTEA) Assay for matrix metalloproteinase-3 (MMP3) using HepaRG (AID 2283519)
How it was run: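 HepaRG, human; 48 h dosing, 8 conc. (max 100 uM, half-log), duplicate, 0.5% DMSO. Readout: MMP3 transcript by Fluidigm TaqMan qRT-PCR, ACTB/GAPDH/POLR2A-normalised. Gain or loss fitted vs DMSO.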

[15] = read-out: Paternally Expressed 10 (PEG10), PEG10 (gene 23089); assay: LTEA_HepaRG_PEG10: Life Technologies and Expression Analysis (LTEA) Assay for Paternally Expressed 10 (PEG10) using HepaRG (AID 2283520);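 on AC50: PEG10 transcript by qRT-PCR normalised to ACTB GAPDH and POLR2A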
How it was run: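 Chemicals tested on HepaRG cells for 48 h, highest concentration 100 uM. PEG10 expression assessed by qRT-PCR relative to DMSO control.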

[16] = read-out: Nuclear factor NF-kappa-B p105 subunit (Homo sapiens) (UniProt P19838); assay: LTEA_HepaRG_NFKB1: Life Technologies and Expression Analysis (LTEA) Assay for Nuclear Factor Kappa B Subunit 1 (NFKB1) using HepaRG (AID 2283521)
How it was run: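 Differentiated human HepaRG cells in serum-free induction medium with 0.5% DMSO were exposed for 48 h to eight half-log concentrations, top 100 uM, in duplicate. NFKB1 mRNA measured by Fluidigm TaqMan qRT-PCR, normalised to ACTB, GAPDH and POLR2A; bidirectional fit versus DMSO.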

[17] = read-out: Protein phosphatase 2A (PPP2R4), PTPA (gene 5524); assay: LTEA_HepaRG_PPP2R4: Life Technologies and Expression Analysis (LTEA) Assay for Protein phosphatase 2A (PPP2R4) using HepaRG (AID 2283522)
How it was run: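 Gene-expression endpoint in HepaRG hepatic cells: 48 h treatment across eight half-log concentrations up to 100 uM in 0.5% DMSO. PPP2R4 mRNA by qRT-PCR, normalized to three endogenous control genes.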

[18] = read-out: Phosphatase and tensin (PTEN), PTEN (gene 5728); assay: LTEA_HepaRG_PTEN: Life Technologies and Expression Analysis (LTEA) Assay for Phosphatase and tensin (PTEN) using HepaRG (AID 2283523)
How it was run: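 Read-out is PTEN transcript level by multiplexed TaqMan qRT-PCR after 48 h chemical treatment of human HepaRG cultures in serum-free induction medium. Concentrations spanned 100 uM downward in half-log steps, 0.5% DMSO throughout; activity fitted in both directions against vehicle.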

Measured: AC50

Nuclear factor NF-kappa-B p105 subunit (Homo sapiens), sequence (P19838 whole entry, looked up): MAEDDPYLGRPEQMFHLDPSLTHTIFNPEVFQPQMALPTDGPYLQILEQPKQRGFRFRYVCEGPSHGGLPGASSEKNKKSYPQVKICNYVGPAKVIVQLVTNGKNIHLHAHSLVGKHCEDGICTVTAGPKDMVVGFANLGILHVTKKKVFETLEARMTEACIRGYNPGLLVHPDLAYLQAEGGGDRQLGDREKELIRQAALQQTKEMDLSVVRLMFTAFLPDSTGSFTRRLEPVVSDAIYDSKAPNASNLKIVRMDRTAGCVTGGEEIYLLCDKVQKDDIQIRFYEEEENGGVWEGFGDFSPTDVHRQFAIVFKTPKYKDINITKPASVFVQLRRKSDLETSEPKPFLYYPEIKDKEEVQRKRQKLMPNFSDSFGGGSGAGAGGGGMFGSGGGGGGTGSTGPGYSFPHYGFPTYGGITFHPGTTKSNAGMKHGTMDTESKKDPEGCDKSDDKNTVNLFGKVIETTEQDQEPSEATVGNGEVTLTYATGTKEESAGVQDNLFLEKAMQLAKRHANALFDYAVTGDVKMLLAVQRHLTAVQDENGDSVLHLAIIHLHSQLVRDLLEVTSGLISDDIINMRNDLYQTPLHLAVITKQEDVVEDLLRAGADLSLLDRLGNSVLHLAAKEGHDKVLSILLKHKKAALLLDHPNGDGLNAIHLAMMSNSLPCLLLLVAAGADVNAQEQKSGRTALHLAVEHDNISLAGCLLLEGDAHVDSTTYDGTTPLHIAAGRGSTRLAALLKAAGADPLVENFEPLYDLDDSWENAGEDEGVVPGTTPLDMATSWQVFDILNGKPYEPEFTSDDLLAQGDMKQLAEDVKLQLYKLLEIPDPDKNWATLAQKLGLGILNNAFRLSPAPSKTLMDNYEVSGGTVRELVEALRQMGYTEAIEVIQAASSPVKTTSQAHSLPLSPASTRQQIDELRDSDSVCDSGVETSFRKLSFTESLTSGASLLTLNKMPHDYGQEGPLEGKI

NC(=O)N(O)[C@@H]1COc2cc(OCc3ccccc3)ccc21
inactive: all assays above

NC(N)=O
inactive: all assays above

OCc1ccccc1
inactive: all assays above

COCc1nnc(-c2ccc[n+]([O-])c2)n1-c1c(Cl)c(Cl)cc2[nH]c(=O)c(=O)[nH]c12
not listed: [16]
inactive: all other assays above

CCCC(CCC)C(=O)O
not listed: HGF (gene 3082)
inactive: all other assays above

c1ccc2c(c1)-c1cccc3c1c-2cc1ccccc13
inactive: [3] | [5] | [7] | [9] | [13] | [14] | [18]
active: [1] 16.1 µM | HGF (gene 3082) 50 µM | [2] 16 µM | [4] 2.54 µM | [6] 11.1 µM | [8] 1.4 µM | [10] 13.3 µM | [11] 5.49 µM | [12] 19.6 µM | MYC, MYC (gene 4609) 2.06 µM | [15] 8.43 µM | [17] 14.3 µM

COc1cc(C(C)C)c2c(c1)S(=O)(=O)N(COc1cc(=O)n3cccc(OCCN4CCCCC4)c3n1)C2=O
active: [1] 20 µM | HGF (gene 3082) 12.5 µM | [5] 12.5 µM | [6] 12.5 µM | [8] 12.5 µM | [11] 21.2 µM | [12] 23.4 µM | [13] 21.1 µM | [14] 19.7 µM | [15] 19.5 µM | [18] 22.6 µM
inactive: [2] | [3] | [4] | [7] | [9] | MYC, MYC (gene 4609) | [16] | [17]
